# Laboratory results published in PubChem BioAssay AID588466 (NMMLSC, 2011).
# Values joined by “and” are separate entries in the source; they are usually repeats but may differ in a detail not shown here. Equal values may be shown once. About 30 (1%) of roughly 2,100 compounds were called active. Only a sample is shown. A number with no mark means an inactive call.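 Rule for the calls: active = compounds whose mean binding response over two repeats is below 75% of the DMSO control; inactive = the rest.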
# Biological target: Desmoglein-3 (Homo sapiens) (UniProt P32926)
# Sequence (P32926 whole entry, looked up): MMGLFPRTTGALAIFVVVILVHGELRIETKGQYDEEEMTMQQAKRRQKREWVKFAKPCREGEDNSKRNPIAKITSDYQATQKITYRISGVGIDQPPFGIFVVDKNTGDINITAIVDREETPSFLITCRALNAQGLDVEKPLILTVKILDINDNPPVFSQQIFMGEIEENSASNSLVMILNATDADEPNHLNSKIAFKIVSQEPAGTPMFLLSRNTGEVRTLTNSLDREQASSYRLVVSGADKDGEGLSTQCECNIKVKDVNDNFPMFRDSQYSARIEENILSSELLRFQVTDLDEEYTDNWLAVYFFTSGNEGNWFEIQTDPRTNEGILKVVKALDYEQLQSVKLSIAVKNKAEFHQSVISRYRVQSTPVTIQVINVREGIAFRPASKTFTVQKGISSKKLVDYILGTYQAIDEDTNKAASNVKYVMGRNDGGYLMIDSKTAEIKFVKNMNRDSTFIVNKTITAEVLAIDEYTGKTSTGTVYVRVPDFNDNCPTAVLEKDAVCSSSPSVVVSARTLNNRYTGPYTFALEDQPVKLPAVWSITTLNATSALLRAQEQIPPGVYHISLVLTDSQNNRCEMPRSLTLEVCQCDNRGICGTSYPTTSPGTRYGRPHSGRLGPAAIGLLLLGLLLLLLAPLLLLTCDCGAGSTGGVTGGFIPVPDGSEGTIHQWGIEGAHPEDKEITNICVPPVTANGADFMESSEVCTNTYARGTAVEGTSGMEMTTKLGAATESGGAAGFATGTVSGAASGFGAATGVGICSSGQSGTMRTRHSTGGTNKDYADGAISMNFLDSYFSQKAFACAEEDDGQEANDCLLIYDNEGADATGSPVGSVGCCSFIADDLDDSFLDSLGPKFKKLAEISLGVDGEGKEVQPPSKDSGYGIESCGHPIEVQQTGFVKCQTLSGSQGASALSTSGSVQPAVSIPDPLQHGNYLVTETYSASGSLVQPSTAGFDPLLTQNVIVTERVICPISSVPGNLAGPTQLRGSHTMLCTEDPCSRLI
# Assay: blockers of pemphigus antibody–desmoglein-3 interaction – biochemical, cherry pick 1, bead-based, flow cytometry, confirmation (AID 588466);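 note: 100% = 2% DMSO vehicle and 0% = excess soluble DSG3 blocking control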
# Settings: Protein G beads with DSG3, scFv-GFP binding, at 10 µM, stronger effect = lower value
row,SMILES,binding response (% of DMSO)
1,O=C(O)C1(Nc2ccc(Br)cc2)CCCC1,98.6%
2,CCN(CC)CCn1c2c(c(SCC(=O)Nc3ccc(C)c(F)c3)nc1=O)CCC2,103%
3,O=C(c1cc(S(=O)(=O)N2CCOCC2)ccc1F)N1CCCc2ccccc21,104%
4,FC(F)(F)c1cc(-c2ccco2)nc(NCCc2ccccc2)n1,106%
5,CSc1nc2ccc(NC(=O)c3cccs3)cc2s1,102%
6,COc1ccc(C2=Nn3c(nnc3-c3ccccc3Cl)SC2)cc1OC1CCOC1 (centres undefined),91.3%
7,Cc1ccc(C)c(N2CCN(C(=O)Cc3cn(C)c4ccccc34)CC2)c1,104%
8,Cc1ccc(NC(=O)COc2ccc3c(c2)OCO3)c(C)c1,103%
9,COc1ccc(CN(CCN(C)C)Cc2ccccc2)c(OC)c1,101%
10,CCOC(=O)N1CCC(NC(=O)c2cc3c(-c4ccc(Cl)cc4)nn(C)c3s2)CC1,95.6%
11,O=[N+]([O-])c1ccc(OCc2cnc(Cl)s2)c([N+](=O)[O-])c1,107%
12,Cc1ccc(Cn2cnc3c(nnn3Cc3ccc(Cl)cc3)c2=O)cc1,90% and 97.5%
13,CC(C)Oc1ccc(C(=O)Nc2c3c(nn2-c2ccccc2)CS(=O)(=O)C3)cc1,96.5%
14,Cc1ccc([C@H]2C[C@H](n3cc(C4CC4)nn3)[C@@H](O)CN2Cc2cccs2)cc1,119%
15,O=C(NCCCN1CCOCC1)c1cc2nc(-c3ccco3)cc(C(F)(F)F)n2n1,101%
16,CCN1CCN(c2ccc(S(=O)(=O)N3CCOCC3)cc2NC(=O)CCSC)CC1,105%
17,O=C(CSc1nnc(CNC(=O)c2ccc(F)cc2)o1)Nc1nccs1,99.5%
18,CC(=O)c1ccc(NC(=O)Cn2cnc(S(=O)(=O)N3CCC(C)CC3)c2)cc1,98.2%
19,COc1ccc(-c2cc(NC(=O)c3cncn3-c3ccccc3)ccc2OC)cc1,107%
20,O=C(Nc1ccc(NS(=O)(=O)c2ccccc2)cc1)c1ccc(Cl)cc1,49.9%
21,C=CCNc1nc(-c2cccc(OC)c2O)nc2ccccc12,92.4%
22,CC(=O)N1C(=O)/C(=C2\SC(=S)N(c3c(C)n(C)n(-c4ccccc4)c3=O)C2=O)c2ccccc21,87.6%

row,SMILES,binding response (% of DMSO)
1,CN(c1ccc(C(=O)NC2CC3CCC2C3)cc1)S(C)(=O)=O (centres undefined),101%
2,Cc1ccc(NC(=O)COc2ccc3c(c2)OCO3)c(Cl)c1,98.1%
3,CCOc1c(Br)cc(C(=O)Nc2cccc(S(=O)(=O)N3CCOCC3)c2)cc1OC,102%
4,COc1cccc(C(=O)NCCn2ccc3ccccc32)c1,112%
5,Cc1ccc(-n2nc3c(c2NC(=O)c2ccc(Br)o2)CSC3)c(C)c1,95.6%
6,CCOC(=O)C1=C(O)/C(=C/c2ccc(-c3ccccc3C(=O)O)o2)SC1=Nc1ccc(C)cc1,108%
7,O=S(=O)(NCCOc1ccccc1F)c1ccc(Cl)cc1F,102%
8,CCOC(=O)c1c(-c2ccccc2)c[nH]c1C,97.4%
9,CCOC(=O)c1ccc(-c2nnc(-c3ccc(Cl)cc3Cl)o2)cc1,100%
10,CNC(=O)CN1C(=O)NC(c2ccccc2)(c2ccccc2)C1=O,100%
11,CCOc1cc(S(=O)(=O)Nc2ccc(Cl)cn2)ccc1F,112%
12,COc1ccc(NC(=O)CSc2nnc(Cc3ccc(C)cc3)c(=O)n2N)cc1,92.4%
13,O=C(CN1CCN(S(=O)(=O)c2cc(Br)ccc2Br)CC1)NCc1ccccc1Cl,108%
14,COc1ccc(C(=O)COc2ccc3ccc(=O)oc3c2)c(OC)c1,104%
15,CC1CC(C)CN(c2ncc3c(n2)CC(c2ccccc2)CC3=O)C1 (centres undefined),99%
16,C[C@H]1COC(=O)[C@@H](Cc2ccc(F)cc2)CC/C=C/C[C@@H](CC(=O)N(CCO)Cc2ccccc2)C(=O)N1,104%
17,COc1ccc(CCN2C(=O)C(Oc3ccccc3C)C2c2ccc3c(c2)OCO3)cc1OC (centres undefined),101%
18,NC(=O)CC(NC(=O)Cc1cccc2ccccc12)c1ccc(NCCOc2ccccc2)c([N+](=O)[O-])c1 (centres undefined),104%
19,Clc1ccc(-n2ncc3c(NCc4cccnc4)ncnc32)cc1Cl,91.8%
20,CCOC(=O)CSc1nnc(-c2ccccc2NC(=O)c2ccccc2)o1,95%
21,CCCCSc1nnc(-c2ccc(NC(=O)CCc3ccccc3)cc2)n1C,104%
22,CCOC(=O)N1CCC(n2c(SCC(=O)c3ccccc3)nc3ccsc3c2=O)CC1,93.2%

row,SMILES,binding response (% of DMSO)
1,CC(=O)c1cccc(N(C(=O)CNC(=O)c2cccs2)C(C(=O)NCC2CCCO2)c2ccccc2)c1 (centres undefined),102%
2,O=C(NCCCN1CCOCC1)c1cc(-c2cccc(Br)c2)nc2ccccc12,102%
3,C=C(Br)CN1[C@@H](Cc2ccccc2)[C@H](O)[C@@]23C=C[C@@H](C[C@@H]2S1(=O)=O)O3,101%
4,CN(c1ccccc1)S(=O)(=O)c1cccc(NC(=O)C2=NNC(=O)CC2)c1,98.4%
5,CN1CCN(Cc2nc3ccccc3c(=O)n2Cc2nc(-c3ccc([N+](=O)[O-])cc3)cs2)CC1,103%
6,CCn1nc(C(=O)OCc2c(C)noc2C)c2ccccc2c1=O,104%
7,Cc1ccc(C)n1NC(=O)c1cccs1,91.4%
8,COc1ccc(NC(=O)CCCC(=O)c2ccccc2)cc1,103%
9,CN(C)c1nc(N)ncc1-c1ccc(Oc2ccccc2)cc1,83.8%
10,COc1ccc(OC)c(NC(=O)NCCc2cccc(Cl)c2)c1,100%
11,Cc1ccc(NC(=O)Nc2ccc3c(c2)OCO3)nc1,101%
12,CN(CCC1CCOCC1)C(=O)C1CCC(=O)N(CCc2ccccc2)C1 (centres undefined),101%
13,CCOC(=O)c1cccc(NC(=O)c2ccc3c(c2)C(=O)N(CC2CCCO2)C3=O)c1 (centres undefined),103%
14,COc1ccc(S(=O)(=O)N2CCCCCC2)cc1NC(=O)CCNC(=O)c1ccc(Cl)cc1,107%
15,NS(=O)(=O)c1ccc(NC(=O)c2ccc(F)cc2F)c(NC(=O)c2ccc(F)cc2F)c1,104%
16,CCOc1ccc(/C(O)=C2/C(=O)C(=O)N(c3cc(C)on3)C2c2ccc(C(=O)OC)cc2)cc1 (centres undefined),98.1%
17,COc1cccc(C(=O)Nc2cc(-c3cn4cccnc4n3)ccc2C)c1,102%
18,Cc1ccc(NS(=O)(=O)c2c(C)[nH]c(C)c2C(=O)N2CCCCC2)c(Br)c1,101%
19,O=C(Oc1cccc(C(=S)N2CCOCC2)c1)c1ccccc1,94.4%
20,O=C(CNC(=O)c1ccc(Br)cc1)N=Nc1c(O)[nH]c2ccc([N+](=O)[O-])cc12,100%
